ADAM10 inh: ADAM10 inhibition, QFRET primary screen | recombinant ADAM10, EDANS/DABCYL FRET peptide cleavage, 3 h | 370,000 compounds, 0.62% hits | AID 720582 | O14672 | inhibition, % at 7 µM;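 active = inhibition above a per-campaign cutoff equal to the mean of compounds falling between control-based bounds plus 3 SD, cut at about 20% in these data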
ADAM17 inh: inhibits human ADAM17. 370,000 compounds, 0.83% hits. inhibition, % at 6.95 µM. recombinant ADAM17, EDANS/DABCYL FRET peptide cleavage. P78536. AID 720648;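 active = inhibition above the mean of compounds lying between control limits plus 3 SD, set per campaign, cut at about 8.5% in these data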
rCAG binder: binds r(CAG) RNA repeats | r(CAG) RNA repeat, TO-PRO-1 dye displacement fluorescence | inhibition, % at 3 µM | 370,000 compounds, 1.3% hits | AID 651821;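 active = inhibition above the plate cutoff, the mean of all test compounds on that plate plus 3 SD, cut at about 35% in these data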;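 also: higher means more dye released from RNA so lower well fluorescence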
AHR activator: activates the human aryl hydrocarbon receptor; P35869; AHR-responsive luciferase reporter cells, luminescence; activation, % at 5 µM; 320,000 compounds, 2.5% hits; in the data active = activation above about 47%
Target sequence (P35869 whole entry, looked up): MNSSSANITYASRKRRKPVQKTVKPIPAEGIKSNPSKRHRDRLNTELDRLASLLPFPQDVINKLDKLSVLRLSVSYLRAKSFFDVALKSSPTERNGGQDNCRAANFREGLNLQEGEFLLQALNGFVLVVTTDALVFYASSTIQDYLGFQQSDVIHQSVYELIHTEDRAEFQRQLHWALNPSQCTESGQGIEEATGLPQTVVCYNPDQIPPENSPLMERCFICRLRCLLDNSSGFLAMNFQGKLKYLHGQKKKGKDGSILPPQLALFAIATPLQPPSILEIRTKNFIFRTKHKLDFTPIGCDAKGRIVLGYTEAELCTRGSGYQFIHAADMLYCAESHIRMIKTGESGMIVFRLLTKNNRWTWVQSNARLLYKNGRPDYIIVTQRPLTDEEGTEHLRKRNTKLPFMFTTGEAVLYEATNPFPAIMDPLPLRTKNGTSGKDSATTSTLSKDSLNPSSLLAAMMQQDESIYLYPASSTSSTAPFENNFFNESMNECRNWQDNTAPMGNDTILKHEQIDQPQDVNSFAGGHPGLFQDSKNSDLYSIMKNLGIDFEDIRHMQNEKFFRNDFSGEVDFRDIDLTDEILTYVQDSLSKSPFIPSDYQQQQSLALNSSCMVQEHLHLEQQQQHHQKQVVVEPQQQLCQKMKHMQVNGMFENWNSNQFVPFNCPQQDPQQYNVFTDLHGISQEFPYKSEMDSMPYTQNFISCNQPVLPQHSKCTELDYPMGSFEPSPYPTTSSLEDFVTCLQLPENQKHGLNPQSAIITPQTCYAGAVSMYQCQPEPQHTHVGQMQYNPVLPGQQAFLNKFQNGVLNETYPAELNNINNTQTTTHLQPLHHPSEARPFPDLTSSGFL
proKLK7 act: activators of human kallikrein-7 zymogen. AID 652039. activation, % at 7 µM. P49862. purified proKLK7, EDANS-DABCYL substrate fluorescence; 100% is mature enzyme control, 0% vehicle. 370,000 compounds, 0.9% hits;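 active = activation above the mean of all tested compounds plus 3 SD, computed per campaign excluding outliers beyond control limits, cut at about 13% in these data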
NR3A LBD binder: modulates the human NR3A ligand-binding domain. NR3A LBD differential scanning fluorimetry, Tm shift; 0% = protein alone, 100% = glycine-bound protein. Tm shift relative to glycine control, % at 25 µM. 340,000 compounds, 2.5% hits. AID 1259313;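 active = melting temperature shift of at least 10% of the positive control shift, at one fixed dose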
rCAG bind conf: r(CAG) RNA repeat binding, confirmation | shares compounds with rCAG binder | inhibition, % at 3 µM | TO-PRO-1 dye displacement fluorescence | 4,300 compounds, 70% hits;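 active = inhibition above a per-plate cutoff, the mean inhibition of sample wells plus 3 SD, cut at about 35% in these data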;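 also: loss of TO-PRO-1 fluorescence as compound displaces dye from 1x1 AA loop RNA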
dCAG dye counter: disrupts DNA CAG TO-PRO-1 complex, flagging rCAG hits; 4,300 compounds, 94% hits; AID 652068; shares compounds with rCAG binder; inhibition, % at 3 µM; d(CAG) DNA oligo TO-PRO-1 dye displacement, fluorescence;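 active = inhibition above its plate's cutoff, the mean test-well inhibition plus 3 SD, cut at about 4.8% in these data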;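 also: hits displace the dye from DNA and so lower well fluorescence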
Each line names hits and unclear results; the compound was inactive in the other large screens (follow-up assays come after a bar, where shown). The list is not random: actives were taken first. Their share in the collection is about 7%.

C=CCCC(=O)N1C[C@H]2CCN(C)[C@H]2C[C@H]1c1ccccc1Br	none (no result: AHR activator, NR3A LBD binder)
O=C(O)C(c1ccccc1)N1C(=O)/C(=C\c2ccc(O)c(O)c2)SC1=S (stereo not given)	rCAG binder 42 | rCAG bind conf 53 | dCAG dye counter 22
O=C(N/N=C/c1c[nH]c2ccccc12)c1ccc([N+](=O)[O-])cc1Cl	none (no result: ADAM10 inh, ADAM17 inh, rCAG binder, proKLK7 act)
CCc1ccc(N=C2NC(=O)/C(=C/c3cc(OC)c(O)c(OC)c3)S2)cc1	rCAG binder 41.6 (no result: AHR activator) | rCAG bind conf 39.8 | dCAG dye counter 16.0
C[C@H]1O[C@@H](n2c3ccc(Cl)cc3c3ccc4c5cc(Cl)ccc5[nH]c4c32)[C@H](O)[C@H](O)[C@H]1O	rCAG binder 77.6 (no result: AHR activator, NR3A LBD binder) | rCAG bind conf 54.4 | dCAG dye counter 42.5
CCOC(=O)[C@]12CCCC=C1N(Cc1ccc(OC)cc1)C(=O)[C@@H]2CC(=O)NCc1cccc2ccccc12	none (no result: AHR activator, NR3A LBD binder)
COc1cc(/C=N/Nc2ccccc2)ccc1OC(=O)c1cccs1	none
O=C(CCCl)Nc1cc(SCCO)cc([N+](=O)[O-])c1	none
COc1cccc(C2c3c(-c4cc(Cl)c(C)cc4O)n[nH]c3C(=O)N2Cc2cccnc2)c1 (stereo not given)	none
CC1(C)C=Cc2ccc(O)c(C(=O)/C=C/c3ccccc3)c2O1	none (no result: rCAG binder, AHR activator, proKLK7 act, NR3A LBD binder)
Cc1ccc(NC(=O)CSc2nc(O)cc(=O)n2-c2ccc(C)cc2)cc1	rCAG binder 41.8 | rCAG bind conf inactive | dCAG dye counter 6.3
COc1ccc(C(=O)OCCN2CCN(C3CN(Cc4cn(Cc5cccc(C)c5)nn4)S(=O)(=O)C3)CC2)cc1OC (stereo not given)	none (no result: AHR activator, NR3A LBD binder)
Cc1cc(NC(=O)Nc2cccc([N+](=O)[O-])c2)no1	none
Cc1cc(-c2nc3cccnc3s2)ccc1NS(=O)(=O)c1ccc2c(c1)OCCO2	rCAG binder 38.0, AHR activator 47.6 | rCAG bind conf 47.2 | dCAG dye counter 13.6
COc1ccc(CC(N)c2csc(NC(=O)Nc3cccc(C(F)(F)F)c3)n2)cc1 (stereo not given)	rCAG binder 47.0 (no result: AHR activator, NR3A LBD binder) | rCAG bind conf inactive | dCAG dye counter 7.1
O=C(O)c1ccccc1N1C(=O)C2C3c4ccccc4C(Br)(c4ccccc43)C2C1=O (stereo not given)	rCAG binder 34.7 | rCAG bind conf inactive | dCAG dye counter 4.5
O=C(Nc1ccc(S(=O)(=O)Nc2cnc3ccccc3n2)cc1)c1ccc(Cl)c([N+](=O)[O-])c1	rCAG binder 79, NR3A LBD binder 24 | rCAG bind conf 67 | dCAG dye counter 30
O=C(c1ccc2nc(-c3ccco3)c(-c3ccco3)nc2c1)N1CCN(c2ncccn2)CC1	rCAG binder 34.5 | rCAG bind conf 49.4 | dCAG dye counter 21.8
CCCCOCCCNC(=O)C[C@H]1C[C@@]2(C(=O)OC)C(=C[C@H](C(C)(C)C)O[C@@H]2C)N(Cc2ccc(Cl)cc2Cl)C1=O	none (no result: AHR activator, NR3A LBD binder)
CCCCNC[C@@]12CO[C@H](c3ccc(Cl)cc3)N1[C@@H](c1ccc(Cl)cc1)SC2	none (no result: AHR activator, NR3A LBD binder)
O=C(O)c1cc(N/N=C/c2ccc(-c3ccccc3)cc2)ccc1Cl	rCAG binder 62.5 (no result: AHR activator) | rCAG bind conf 75.6 | dCAG dye counter 40.2
O=C(NC1CC1)C1Nc2ccc(OC(F)(F)F)cc2C2C=CCC12 (stereo not given)	rCAG binder 42.5 | rCAG bind conf inactive | dCAG dye counter inactive
O=C(O)CCC(=O)N1N=C(c2ccc(Br)cc2)CC1c1ccc(Br)cc1 (stereo not given)	rCAG binder 38.5 | rCAG bind conf 51.2 | dCAG dye counter 14.1
O=C(O)c1c(C(=O)N2N=C3/C(=C/c4ccccc4)CCCC3C2c2ccccc2)cccc1[N+](=O)[O-] (stereo not given)	rCAG binder 35, AHR activator 78 | rCAG bind conf 56 | dCAG dye counter 17
Cc1cc(NS(=O)(=O)c2ccc(NC(=O)CSc3nnc(-c4ccc(Cl)cc4)n3Cc3ccco3)cc2)nc(C)n1	rCAG binder 38.5 (no result: AHR activator, NR3A LBD binder) | rCAG bind conf 41.0 | dCAG dye counter 14.1
O=C(O)c1ccccc1NC(=O)C(Cc1ccccc1)N1C(=O)c2ccccc2C1=O (stereo not given)	rCAG binder 42.1 | rCAG bind conf 48.9 | dCAG dye counter 12.4
O=C(O)c1ccc(-n2c(O)c(C=C3N=c4ccccc4=N3)sc2=S)cc1	rCAG binder 80 | rCAG bind conf 62 | dCAG dye counter 24
CC(C)NC(=O)N[C@H]1C[C@@H]2O[C@@H](CO)CC[C@@H]2O[C@@H]1CCc1ccc(-c2ccccc2F)cc1	none (no result: AHR activator, NR3A LBD binder)
COc1cccc(N=Cc2c(O)n(-c3cccc(C)n3)c(=O)c3ccccc23)c1	none
O=C(C(=O)N1CCN(S(=O)(=O)c2ccccc2)CC1)c1cccc(C(F)(F)F)c1	none (no result: AHR activator, NR3A LBD binder)
COc1ccc2nc(NC(=O)CSc3nc(SC)ns3)sc2c1	none
COc1ccccc1N1CCN(C(=O)c2ccc3c(c2)nc(C)n3-c2cc(OC)c(OC)c(OC)c2)CC1	none (no result: AHR activator, NR3A LBD binder)
CC(Oc1ccc(Br)cc1)C(=O)Nc1ccc(S(=O)(=O)Nc2nccs2)cc1 (stereo not given)	rCAG binder 52 | rCAG bind conf inactive | dCAG dye counter 9.4
O=C(Nc1ccc([N+](=O)[O-])cc1)Nc1nc(-c2ccc(Cl)s2)cs1	rCAG binder 51, NR3A LBD binder 416 | rCAG bind conf 68 | dCAG dye counter 48
COc1cc(Cl)cc(C(c2c(C(=O)O)[nH]c3ccccc23)c2c(C(=O)O)[nH]c3ccccc23)c1O	rCAG binder 92.3, NR3A LBD binder 21.8 | rCAG bind conf 72.8 | dCAG dye counter 37.9
COc1ccc(CNC(=O)C2CCCN(c3nc4ccccc4o3)C2)cc1 (stereo not given)	none (no result: AHR activator, NR3A LBD binder)
CC(=O)NS(=O)(=O)c1ccc(NC(=O)c2cc(-c3ccc(C)cc3)nc3ccccc23)cc1	rCAG binder 53.5 | rCAG bind conf 35.3 | dCAG dye counter 9.3
C[C@@]12C(=O)N(c3cccc(F)c3)C(=O)N1[C@H](c1ccc(Cl)cc1)[C@@H]1C(=O)N(C3CCCCC3)C(=O)[C@@H]12	none
CC(C)(C)CC(C)(C)c1ccc(O)c(CN2CCN(CCC#N)CC2)c1	none
O=C1NN(c2ccccc2)C(=O)/C1=C/c1ccc(Sc2cccc3ccccc23)o1	rCAG binder 48 | rCAG bind conf 92 | dCAG dye counter 68
CC(C)CNc1cccc2c1S(=O)(=O)N[C@@H](C)CO2	none (no result: AHR activator, NR3A LBD binder)
COc1cc2c(C(=O)O)c(C)n(-c3ccccc3)c2c2ccccc12	rCAG binder 36.5 | rCAG bind conf inactive | dCAG dye counter 6.1
CC(/C=C/c1ccc(N(C)C)cc1)=N/N=C1/NC(=O)CC(C(=O)Nc2ccc(Cl)cc2)S1 (stereo not given)	rCAG binder 41, NR3A LBD binder 27 | rCAG bind conf 41 | dCAG dye counter 14
COc1cc2c(cc1OC)/C(=C/C(=O)c1ccc(OC)c([N+](=O)[O-])c1)NCC2	none (no result: AHR activator)
COc1ccc(S[C@]2(C(=O)N3CCCC3)CC(=O)N(C(=O)c3ccccc3)[C@@H]2c2ccc(OC)cc2)cc1	none (no result: AHR activator, NR3A LBD binder)
CNC(C#Cc1ccccc1)c1ccccc1C(F)(F)F (stereo not given)	none (no result: rCAG binder, AHR activator, proKLK7 act, NR3A LBD binder)

High-throughput results as filed in PubChem BioAssay.
